Data on seven molecules can be found in PubChem BioAssay (NCATS).

The structures appear in SMILES notation. “And” between values parts separate entries of the source, which are not always exact repeats. Equal values may be shown once. Results filed as inconclusive are left out. The source made the active and inactive calls. Unless noted, calls come from the whole dose curve; as a rule, active = well fitted curve in either direction with a large enough effect (not every such curve was filed as active); inconclusive = small, poorly fitted or top-dose-only effect, or another doubt; inactive = flat fitted curve, though single readings scatter.

The nature of test [1]: AP1 Signaling Pathway (AID 357).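 Note: ME-180 reporter cells stimulated with EGF at its EC50 level; % is set by controls: 0 for no effect and ±100 for the full control effect.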 In outline:
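AP-1-bla ME-180 cells, Opti-MEM + 0.5% dialyzed FBS, plated overnight 37 °C. Cpd titration + EC50 EGF, 5 h 37 °C. CCF4 2.5 h RT; ex 405, em 460/530 ratio → %activity, AC50.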

The nature of test [2]: NFAT Signaling Pathway (AID 444).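 Note: carbachol stimulus at about its EC50 of 1 µM final; % is set by controls: 0 for no effect and ±100 for the full control effect.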 The settings on record: Jurkat NFAT-bla M1, carbachol, beta-lactamase ratio, 5 h; at 17.2 µM (top of the series). In outline: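 Jurkat cells carrying an NFAT-driven β-lactamase reporter and co-transfected muscarinic M1 receptor were treated with compound plus carbachol (1 uM final, an EC50 level) for 5 h at 37 °C. CCF4 loading followed for 1 h at RT; 460/530 nm ratio gave %activity.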

A short description of test [3]: Stat Signaling Pathway (AID 446).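 Note: ME-180 cervical cancer cells given 40 pM IL-6 alongside compound; SIE-controlled beta-lactamase reporter measured as 460/530 nm FRET emission ratio; % is set by controls: 0 for no effect and ±100 for the full control effect.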 A digest of the protocol:
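Emission at 460 and 530 nm (excitation 405 nm) reports SIE-controlled beta-lactamase in ME-180 cells. Cells received compound with 40 pM IL-6 for 5 hrs at 37 C; data scaled between 300 pM IL-6 and 125 nM JAK-inhibitor controls.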

Test [4] addresses Glucocorticoid receptor (Homo sapiens) (UniProt P04150). The test is described as follows: GR-GFP Redistribution (AID 450;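 active = compounds whose dose series gives a full or clear partial fitted curve of increased nuclear translocation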; note: potency is the fitted concentration of half-maximal effect). The settings on record: U2OS GR-GFP nuclear translocation, laser cytometry, 2 h.
The target is the same in test [5]. The test is described as follows: GR-EFC Redistribution (AID 451; calls by dose curve; note: potency is the fitted concentration of half-maximal effect). The settings on record: CHO-K1 GR-EFC translocation, beta-gal luminescence, 2 h. A digest of the protocol:
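CHO-K1 cells stably expressing nuclear-localized β-gal enzyme acceptor and GR fused C-terminally to the enzyme donor fragment; ligand-driven nuclear translocation restores β-gal by complementation. Compounds titrated up to 46 uM final, 2 h at 37 °C; luminescence read.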

Test [6] addresses Mitogen-activated protein kinase 10 (Mus musculus) (UniProt Q61831). The test is described as follows: JNK3 AlphaScreen Assay (AID 530).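 Note: kinase came from lysate of stimulated human HepG2 cells; signal reports phosphorylation of biotinylated GST-cJun 1-79 at Ser73 with 10 µM ATP; % is set by controls: 0 for no effect and ±100 for the full control effect.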 A digest of the protocol: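 Biotinylated GST-cJun(1-79) served as substrate for JNK3 in HepG2 lysates stimulated with IL-1beta and TNF-alpha. ATP was 10 uM final, pH 7.6. Ser73 phosphorylation was quantified by AlphaScreen (680 nm excitation).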
For orientation: Alpha assays give light when donor and acceptor beads are brought close together.

The target in test [7] is 3',5'-cyclic-AMP phosphodiesterase 4B (Homo sapiens) (UniProt Q07343). The test is described as follows: qHTS Assay for Inhibitors of PDE-IV (AID 607; active = well fitted activation curve with a large enough effect in the main read-out, with a control signal flat, not every such curve was filed as active; note: % of control where 0% means no effect). A digest of the protocol:
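The readout is membrane depolarisation from a cAMP-sensing CNG channel, detected with a potential dye at ex 535/em 590. Cells were HEK293-derived (endogenous PDE-IV) at 1000 cells/well, titrated up to 22.9 uM final.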
On the technique in general: Quantitative high-throughput screening tests each substance at several concentrations.

The nature of test [8]: qHTS Assay for Lipid Storage Modulators (AID 1519; calls by dose curve). The settings on record: Drosophila S3 cells, BODIPY lipid droplet/cell ratio, laser cytometry, cells loaded with oleic acid. A digest of the protocol:
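Cells seeded at 5,000 per well were treated with compounds over a concentration series and loaded with oleic acid (400 uM, as added). Lipid droplet fluorescence (488 nm excitation, 500-530 nm channel) was read by laser-scanning cytometry and normalized to 20 uM Triacsin C.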

Test [9] addresses Ubiquitin carboxyl-terminal hydrolase 1 (Homo sapiens) (UniProt O94782). Nature of the test: Inhibitors of USP1/UAF1: Pilot qHTS (AID 504865; active = well fitted curve in the direction sought with a large enough effect; an effect the other way counts as inactive or inconclusive;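 note: rhodamine fluorescence freed from ubiquitin-rhodamine substrate followed over time; top concentration of the series differs between compounds; % is set by controls: 0 for no effect and ±100 for the full control effect; nearly all actives have a fitted effect of over 35% in size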). A digest of the protocol:
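Kinetic fluorescence assay: 1nM USP1/UAF1, 15 min compound preincubation, then 150nM Ub-Rho; 480/540 nm.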

Test [10] has as its target Cytochrome P450 3A4 (Homo sapiens) (UniProt P08684). Nature of the test: qHTS Assay for Activators of Cytochrome P450 3A4 (AID 885; active = well fitted curve in the direction sought with a large enough effect; an effect the other way counts as inactive or inconclusive; note: nearly all actives have a fitted effect of over 65% in size). A digest of the protocol: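 Activators are scored by enhanced luminescence from CYP3A4 conversion of luciferin-PPXE (25uM, equal to KM) to luciferin, after 60 min at RT with an NADPH-regenerating system.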
A short description of test [11]: Confirmation and Secondary Assay for Modulators of Hemoglobin Beta Chain Splicing at IVS2 654 locus (AID 910; active = well fitted curve in the direction sought with a large enough effect; an effect the other way counts as inactive or inconclusive;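 note: per-well total GFP intensity by laser scanning cytometry after 2-day treatment; % of control where 0% means no effect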). A digest of the protocol: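 HeLa cells stably carrying EGFP interrupted by mutant beta-globin IVS2-654 intron (CMV-driven) were treated with compound for 2 days at 37C; corrected splicing was scored as total peak GFP intensity per well (488 nm excitation, 500-520 nm emission).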

Test [12] can be described thus: Confirmation and Secondary Assay for Modulators of Hemoglobin Beta Chain Splicing at IVS2 705 locus (AID 930; active = well fitted curve in the direction sought with a large enough effect; an effect the other way counts as inactive or inconclusive;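 note: HeLa cells stably expressing the EGFP-705 splicing reporter; % of control where 0% means no effect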). In outline:
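HeLa cells stably carrying EGFP interrupted by mutant beta-globin IVS2-705 intron (CMV-driven) were seeded at 500 cells/well, treated next day with compound for 2 days at 37C; corrected splicing restores EGFP, read as total peak GFP intensity per well.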

Test [13] has as its target Peroxisome proliferator-activated receptor alpha (Homo sapiens) (UniProt Q07869). The test is described as follows: qHTS assay for small molecule agonists of the peroxisome proliferator-activated receptor alpha (PPARalpha) signaling pathway (AID 651778; active = well fitted curve in the direction sought with a large enough effect; an effect the other way counts as inactive or inconclusive; note: % of control where 0% means no effect). The conditions noted are these: PathHunter PPARalpha complementation, chemiluminescence, 6 h; stronger effect = higher value. In outline:
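Cells plated at 2,000/well and held overnight at 37 C, 5% CO2, then compound added by pin tool for 6 hr; after PathHunter detection reagent and 60 min at room temperature, chemiluminescence from enzyme complementation was read.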

The nature of test [14]: qHTS assay for cell viability of HEK293 cells (AID 743288; active = well fitted curve in the direction sought with a large enough effect; an effect the other way counts as inactive or inconclusive; note: % is set by controls: 0 for no effect and ±100 for the full control effect; nearly all actives have a fitted effect of over 50% in size). The settings on record: ATP luminescence (CellTiter-Glo), 18 h; max response: stronger effect = lower value. A digest of the protocol:
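Quantitative high-throughput screen: compounds were pinned onto parental HEK293 cells (2,000 per well) after a minimum 5 h settling at 37 C, incubated 18 h at 37 C, and intracellular ATP measured by luciferase luminescence.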

The target of test [15] is Cytochrome P450 1A2 (Homo sapiens) (UniProt P05177). Nature of the test: p450-cyp1a2 (AID 410; calls by dose curve; note: potency is the fitted concentration of half-maximal effect;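 for activity change, negative = inhibition: -100% = full effect of reference inhibitor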). A digest of the protocol: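 Read-out is luminescence from luciferin produced by CYP1A2 demethylation of Luciferin-ME (100uM, at Km). Detection reagent stopped the 60 min NADPH-dependent reaction; signals were normalized to 57 uM furafylline.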
Chain of Cytochrome P450 1A2 (Homo sapiens) (P05177 whole entry, looked up): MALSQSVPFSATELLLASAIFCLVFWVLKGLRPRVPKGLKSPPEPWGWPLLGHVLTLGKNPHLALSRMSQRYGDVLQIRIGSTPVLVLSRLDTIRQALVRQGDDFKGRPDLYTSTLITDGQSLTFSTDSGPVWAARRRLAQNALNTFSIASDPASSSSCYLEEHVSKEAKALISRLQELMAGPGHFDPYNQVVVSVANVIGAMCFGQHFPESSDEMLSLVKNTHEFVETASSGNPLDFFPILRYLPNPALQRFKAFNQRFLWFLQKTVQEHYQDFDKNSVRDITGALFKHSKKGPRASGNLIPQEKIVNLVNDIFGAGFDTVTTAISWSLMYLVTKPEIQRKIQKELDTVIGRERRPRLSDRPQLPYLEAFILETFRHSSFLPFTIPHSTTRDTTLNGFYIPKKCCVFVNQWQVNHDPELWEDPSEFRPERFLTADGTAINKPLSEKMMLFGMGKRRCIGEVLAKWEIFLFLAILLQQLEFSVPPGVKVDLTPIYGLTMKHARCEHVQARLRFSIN
Test [16] has as its target Luciferin 4-monooxygenase (Photinus pyralis) (UniProt P08659). Nature of the test: Biochemical firefly luciferase enzyme assay for NPC (AID 624030; active = well fitted curve in the direction sought with a large enough effect; an effect the other way counts as inactive or inconclusive;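 note: purified P. pyralis luciferase at 10 nM with luciferin and ATP substrate; 0% = DMSO and -100% = full luciferase inhibition by PTC124 control; nearly all actives have a fitted effect of over 70% in size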). In outline: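 Counter-screen for direct inhibition of the luciferase enzyme by approved-drug library compounds, run at 10 nM enzyme in 50 mM Tris acetate (final). Luminescence was read within 5 min of enzyme-buffer addition and normalized to PTC124 versus DMSO (0%).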

Test [17] is described as follows: qHTS profiling for inhibitors of Plasmodium falciparum proliferation (AID 504749; active = well fitted curve in the direction sought with a large enough effect; an effect the other way counts as inactive or inconclusive;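 note: 0% = DMSO vehicle and full inhibition = artemisinin control; nearly all actives have a fitted effect of over 60% in size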). The conditions noted are these: P. falciparum in erythrocytes, SYBR Green DNA, 72 h, at 12.8 µM (top of the series). A digest of the protocol:
(§1)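 Fluorescence of SYBR Green-bound parasite DNA, read at 485/535 nm, served as the growth measure. Infected erythrocytes were cultured with compound 72 h; artemisinin (0.29 uM) and DMSO wells defined the normalization range.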

Test [18] deals with ATS189. The test is described as above. The settings on record: P. falciparum in erythrocytes, SYBR Green DNA, 72 h; series mostly up to 28.7 µM. In outline: as §1
Test [19] concerns DFO2036. Described as above. The settings on record: P. falciparum in erythrocytes, SYBR Green DNA, 72 h; series mostly up to 28.7 µM. In outline:
as §1

Where [20] appears, read: measured here: cell count channel max response.
Where [21] appears, read: measured here: lipid channel max response.

Chain of Glucocorticoid receptor (Homo sapiens) (P04150 whole entry, looked up): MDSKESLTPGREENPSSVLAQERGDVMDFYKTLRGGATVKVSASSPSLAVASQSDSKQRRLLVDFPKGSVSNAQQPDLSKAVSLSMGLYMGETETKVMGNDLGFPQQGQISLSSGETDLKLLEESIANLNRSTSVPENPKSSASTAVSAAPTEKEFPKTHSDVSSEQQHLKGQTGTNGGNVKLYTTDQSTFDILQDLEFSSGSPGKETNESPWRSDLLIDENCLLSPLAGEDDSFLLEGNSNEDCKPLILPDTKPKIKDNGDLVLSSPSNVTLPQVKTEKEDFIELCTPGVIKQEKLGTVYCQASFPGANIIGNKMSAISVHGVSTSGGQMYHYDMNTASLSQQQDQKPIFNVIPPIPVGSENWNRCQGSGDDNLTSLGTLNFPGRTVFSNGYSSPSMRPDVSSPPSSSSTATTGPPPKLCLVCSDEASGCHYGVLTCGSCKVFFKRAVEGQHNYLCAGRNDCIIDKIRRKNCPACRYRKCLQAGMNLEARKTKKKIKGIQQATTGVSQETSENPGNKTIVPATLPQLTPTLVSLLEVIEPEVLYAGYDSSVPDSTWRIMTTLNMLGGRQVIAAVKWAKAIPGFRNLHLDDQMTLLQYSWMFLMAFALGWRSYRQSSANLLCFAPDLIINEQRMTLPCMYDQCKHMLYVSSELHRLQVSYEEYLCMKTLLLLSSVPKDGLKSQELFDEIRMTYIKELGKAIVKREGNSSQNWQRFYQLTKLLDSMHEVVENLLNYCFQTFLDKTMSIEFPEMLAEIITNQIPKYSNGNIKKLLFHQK
Chain of Ubiquitin carboxyl-terminal hydrolase 1 (Homo sapiens) (O94782 whole entry, looked up): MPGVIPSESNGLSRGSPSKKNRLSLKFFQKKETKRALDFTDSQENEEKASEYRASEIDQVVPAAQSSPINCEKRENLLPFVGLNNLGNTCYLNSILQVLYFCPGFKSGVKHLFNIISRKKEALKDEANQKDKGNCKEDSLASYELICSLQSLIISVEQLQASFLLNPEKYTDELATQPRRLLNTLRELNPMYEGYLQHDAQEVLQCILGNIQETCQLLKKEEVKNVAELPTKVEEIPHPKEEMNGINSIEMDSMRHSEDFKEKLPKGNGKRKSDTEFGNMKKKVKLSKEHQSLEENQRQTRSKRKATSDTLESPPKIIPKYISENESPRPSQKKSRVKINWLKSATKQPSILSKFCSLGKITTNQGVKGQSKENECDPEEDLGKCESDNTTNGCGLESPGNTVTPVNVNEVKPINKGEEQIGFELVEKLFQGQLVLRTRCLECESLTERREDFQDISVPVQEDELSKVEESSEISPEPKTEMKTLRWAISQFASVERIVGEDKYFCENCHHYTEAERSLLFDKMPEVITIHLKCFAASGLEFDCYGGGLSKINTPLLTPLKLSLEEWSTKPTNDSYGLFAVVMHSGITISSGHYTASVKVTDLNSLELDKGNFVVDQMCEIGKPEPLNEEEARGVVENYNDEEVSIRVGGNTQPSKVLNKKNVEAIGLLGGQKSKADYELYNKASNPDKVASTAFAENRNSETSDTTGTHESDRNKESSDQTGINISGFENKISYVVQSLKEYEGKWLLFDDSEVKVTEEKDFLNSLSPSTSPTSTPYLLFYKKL
Chain of Cytochrome P450 3A4 (Homo sapiens) (P08684 whole entry, looked up): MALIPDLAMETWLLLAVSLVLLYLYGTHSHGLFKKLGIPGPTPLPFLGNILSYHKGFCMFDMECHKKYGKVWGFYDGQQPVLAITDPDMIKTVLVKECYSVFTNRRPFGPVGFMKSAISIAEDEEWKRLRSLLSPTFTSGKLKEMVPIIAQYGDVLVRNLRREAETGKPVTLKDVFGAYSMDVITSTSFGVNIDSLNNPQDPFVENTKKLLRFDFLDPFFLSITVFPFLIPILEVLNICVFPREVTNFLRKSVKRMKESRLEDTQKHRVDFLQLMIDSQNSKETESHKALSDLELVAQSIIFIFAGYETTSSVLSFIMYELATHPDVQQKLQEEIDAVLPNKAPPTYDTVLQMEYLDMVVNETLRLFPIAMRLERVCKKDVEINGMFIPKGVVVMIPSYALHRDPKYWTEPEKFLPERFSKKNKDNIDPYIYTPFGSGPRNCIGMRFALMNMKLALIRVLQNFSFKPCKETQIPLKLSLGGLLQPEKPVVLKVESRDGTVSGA
Chain of 3',5'-cyclic-AMP phosphodiesterase 4B (Homo sapiens) (Q07343 whole entry, looked up): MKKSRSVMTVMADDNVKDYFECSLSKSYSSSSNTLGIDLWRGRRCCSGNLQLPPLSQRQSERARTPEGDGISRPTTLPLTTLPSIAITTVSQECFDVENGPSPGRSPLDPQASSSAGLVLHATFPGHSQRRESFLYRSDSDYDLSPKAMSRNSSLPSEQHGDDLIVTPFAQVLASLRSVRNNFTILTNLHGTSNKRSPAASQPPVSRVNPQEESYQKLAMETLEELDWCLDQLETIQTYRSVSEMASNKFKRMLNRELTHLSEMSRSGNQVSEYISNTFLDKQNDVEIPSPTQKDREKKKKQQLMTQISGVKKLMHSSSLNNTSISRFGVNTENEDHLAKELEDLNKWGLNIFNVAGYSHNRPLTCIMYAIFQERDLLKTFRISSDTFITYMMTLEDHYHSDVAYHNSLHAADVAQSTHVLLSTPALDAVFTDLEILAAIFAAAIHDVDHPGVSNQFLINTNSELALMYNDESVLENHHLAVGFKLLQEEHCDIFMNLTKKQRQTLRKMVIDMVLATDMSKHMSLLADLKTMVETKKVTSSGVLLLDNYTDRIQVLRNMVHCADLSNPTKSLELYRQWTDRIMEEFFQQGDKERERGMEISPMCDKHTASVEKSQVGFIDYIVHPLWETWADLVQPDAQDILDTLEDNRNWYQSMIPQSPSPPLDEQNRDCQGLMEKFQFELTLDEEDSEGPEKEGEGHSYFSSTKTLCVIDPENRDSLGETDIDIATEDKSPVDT
Chain of Luciferin 4-monooxygenase (Photinus pyralis) (P08659 whole entry, looked up): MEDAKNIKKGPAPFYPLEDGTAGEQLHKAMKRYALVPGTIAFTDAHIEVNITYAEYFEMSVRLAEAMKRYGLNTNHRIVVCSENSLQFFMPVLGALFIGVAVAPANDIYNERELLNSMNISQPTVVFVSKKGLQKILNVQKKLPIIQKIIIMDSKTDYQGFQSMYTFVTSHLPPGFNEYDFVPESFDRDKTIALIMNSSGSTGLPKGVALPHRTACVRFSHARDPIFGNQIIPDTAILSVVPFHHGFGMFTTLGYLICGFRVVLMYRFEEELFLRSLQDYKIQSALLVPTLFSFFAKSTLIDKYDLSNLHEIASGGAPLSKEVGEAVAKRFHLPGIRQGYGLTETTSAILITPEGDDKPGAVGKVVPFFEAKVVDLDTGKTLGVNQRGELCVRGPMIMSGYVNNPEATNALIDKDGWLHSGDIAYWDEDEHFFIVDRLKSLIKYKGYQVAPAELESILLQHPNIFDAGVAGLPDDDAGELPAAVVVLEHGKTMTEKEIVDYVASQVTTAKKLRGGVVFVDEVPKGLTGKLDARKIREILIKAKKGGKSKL
Chain of Peroxisome proliferator-activated receptor alpha (Homo sapiens) (Q07869 whole entry, looked up): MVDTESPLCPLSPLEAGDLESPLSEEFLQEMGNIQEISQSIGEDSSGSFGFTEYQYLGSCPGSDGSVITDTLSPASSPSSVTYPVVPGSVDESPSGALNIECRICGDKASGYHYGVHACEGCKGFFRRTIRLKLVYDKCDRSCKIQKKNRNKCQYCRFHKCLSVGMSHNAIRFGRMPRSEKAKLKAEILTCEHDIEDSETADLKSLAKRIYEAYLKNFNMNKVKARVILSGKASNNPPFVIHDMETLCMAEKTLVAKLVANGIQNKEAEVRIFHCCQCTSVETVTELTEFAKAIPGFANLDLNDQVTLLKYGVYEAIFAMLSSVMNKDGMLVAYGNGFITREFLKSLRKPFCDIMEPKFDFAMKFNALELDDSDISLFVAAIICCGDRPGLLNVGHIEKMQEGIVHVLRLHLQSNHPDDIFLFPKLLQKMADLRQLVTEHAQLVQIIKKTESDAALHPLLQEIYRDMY

Turning to `COP(=O)(OC)[C@@H](O)C(Cl)(Cl)Cl`, the molecule was called inactive in [1], in test [3] and in test [6]. Also, the values for the activity change, negative = inhibition in test [2] and in [8] (at 25.7 µM (top of the series)) were -11.8% (inactive) and -2.04% (inactive), respectively. For the same molecule, the Potency in test [4] and in test [5] was > 20.6 µM (inactive) in each case. Further, the Potency entry in [7] and in test [9] was “inactive” each time. For the same molecule, the max response in [8] (setting [20]) came out at 5.96%; in test [8] (setting [21]), 2.5%.
For `CN1CCC2=C[C@H](O)[C@@H]3OC(=O)c4cc5c(cc4[C@H]3[C@H]21)OCO5`, the outcome in test [1], in test [3] and in [6] was inactive. The activity change, negative = inhibition is -12.8% (inactive) in test [2] and 0.357% (inactive) in test [8] (at 25.7 µM (top of the series)). Further, the Potency in test [4] is > 20.6 µM (inactive). Besides, the Potency entry in [7] and in test [9] was “inactive” each time. For the same molecule, the figures for the max response in test [8] (setting [20]) and in [8] (setting [21]) were -2.84% and -1.93%, respectively.
For the molecule `CNC(=O)N(C)c1nnc(C(C)(C)C)s1`, the outcome in test [1] and in test [3] was inactive. Further, the activity change, negative = inhibition in test [2] is -5.4% (inactive); in test [8] (at 57.5 µM (top of the series)), 6.39% (inactive). Besides, the Potency entry in [10], in test [11] and in test [12] was “inactive” in each case. The max response in test [8] (setting [20]) is 16.4%; in [8] (setting [21]), 25.2%; in test [13] it was -3.93% (inactive); in test [14], -3.03% (inactive).
For the molecule `Oc1ccc2c3c1O[C@H]1[C@@H](O)CC[C@]4(O)[C@H](C2)N(CC2CCC2)CC[C@@]314`, the molecule was classed as inactive in [1], in [3] and in test [6]. Also, the values for the activity change, negative = inhibition in test [2] and in test [8] (at 25.7 µM (top of the series)) were -1.63% (inactive) and -2.99% (inactive), respectively. Also, the Potency in [4] was > 20.6 µM (inactive). Besides, the Potency result in test [7] and in test [9] was “inactive” in each case. Besides, the figures for the max response in test [8] (setting [20]) and in test [8] (setting [21]) were 3.75% and 0.408%, respectively.
In the case of `COc1cc2c(cc1O)C[C@H]1c3c(cc(O)c(OC)c3-2)CCN1C`, the Potency was 2.51 µM (active) in test [15]; > 20.6 µM (inactive) and > 46 µM (inactive) in [4]; > 20.6 µM (inactive) and > 46 µM (inactive) in [5]. Moreover, the activity change, negative = inhibition in [2] is -8.08% (inactive); in test [8] (at 25.7 µM (top of the series)) it was 0.193% (inactive). For the same molecule, the molecule was classed as inactive in test [3] and in [6]. Also, the Potency entry in test [7], in test [10] and in test [9] was “inactive” each time. The figures for the max response in test [8] (setting [20]) and in [8] (setting [21]) were 3.24% and 4.01%, respectively.
As to `CC(=O)OCC(=O)[C@@H]1CC[C@H]2[C@H]3CC[C@H]4C[C@@H](O)CC[C@]4(C)[C@@H]3C(=O)C[C@@]12C`, the result in test [1], in [3] and in test [6] was inactive. Further, the Potency result in [15], in test [7], in test [16], in [18] and in [19] was “inactive” each time. The Potency in test [4] was > 20.6 µM (inactive). For the same molecule, the activity change, negative = inhibition in test [8] (at 25.7 µM (top of the series)) is -5.39% (inactive). The max response in test [8] (setting [20]) was -23.1%; in test [8] (setting [21]), -26.2%. Moreover, the figures for the activity, negative = inhibition in [17] (parasite line A) and in test [17] (parasite line B) were 5.9% (inactive) and 17.2% (inactive), respectively.
For the molecule `Clc1ccc(CO[C@@H](Cn2ccnc2)c2ccc(Cl)cc2Cl)cc1`, the result in test [1] and in test [3] was inactive. In test [4], the Potency is > 20.6 µM (inactive). Besides, the Potency entry in test [10] is “inactive”. For the same molecule, the activity change, negative = inhibition in test [8] (at 25.7 µM (top of the series)) was -6.08% (inactive). Further, the figures for the max response in [8] (setting [20]) and in [8] (setting [21]) were -18.5% and -19.5%, respectively.
